From ChEMBL document CHEMBL3988442, “University of Dundee, Small-Polar-MMV Screening Library” (2021)
Hit rate of the full screen: of about 38,000 compounds, about 1,200 (3.2%) showed an effect of 50% or more. The median lay at about -58%. What follows is part of a selection rich in strong results, with near analogues and random picks from the rest.

System: Plasmodium falciparum
Experiment: Calibr Malaria Delayed Death Assay SOP
Format: functional, organism-based
Design: scale not given: in the data most compounds retested in dose-response had high values
Conditions: concentration 4.99e-06 (unit not given; other assays of the set use mol/L)

Structure (SMILES) | Percent Effect
C=Cn1ncc(CN2C[C@@H]3C[C@@H](O)CN3C[C@H]2Cc2ccccc2)c1C | 32.93%
CC(=O)N(C)Cc1cccc(NC(=O)c2cnn(C)c2C)c1 | -25.31%
N#Cc1cc(C#N)c(SCCC(=O)Nc2ccc(F)cc2)nc1N | 10.11%
Cc1cc(C(N)=O)c(N2C[C@@H](C)[C@@](C)(O)C2)nc1C | -47.89%
CN(Cc1nnc(C2CC2)n1C)C1CCN(CCc2ccccc2)C1 (centres undefined) | -85.28%
COc1ccc(C(=O)CCC(=O)NCc2ncc(C)s2)cc1F | -71.69%
Cn1cnc2c(N3CCCC3)nc(C3CCN(CC4CC4)CC3)cc21.O=C(O)C(F)(F)F.O=C(O)C(F)(F)F | 68.79%
CCc1cc(C(=O)N2CC[C@@H](c3ccc4ccccc4c3)[C@H](O)C2)[nH]n1 | 17.14%
Cc1cc(F)ccc1-n1cc(O)c(C(N)=O)n1 | -184.1%
CCC(=O)NCC(=O)NCC(C)(C)c1cccc(Br)c1 | 86.82%
c1cc(CNCC2CNc3ccnn3C2)cc(N2CCOCC2)n1 (centres undefined) | -156.8%
COc1cccc(CNC2CCCOc3cc(C)ccc32)n1 (centres undefined) | 67.49%
CO[C@H]1CCN(Cc2cnn(C)c2)[C@@H]2CN(Cc3ccncc3)C[C@H]12.O=C(O)C(F)(F)F.O=C(O)C(F)(F)F.O=C(O)C(F)(F)F | -72.72%
CC(Cc1ccccc1F)C(=O)Nc1cccc(OCC(N)=O)c1 (centres undefined) | -53.66%
CCc1ncc2c(n1)CN(CC(=O)Nc1ccc(Cl)cn1)CC2 | 58.18%
COc1ccc(NC(=O)c2cc3c([nH]c2=O)CCCC3=O)c(OC)c1 | -49.85%
Cc1nc(CNC(=O)NCC(O)c2ccc(F)c(F)c2)cs1 (centres undefined) | -178.5%
O=C1NCc2ccc(NC(=O)C3CCCN3c3nccs3)cc21 (centres undefined) | -60.91%
O=C1NCC2(CCCN(C(=O)c3c[nH]nc3C3CCCCC3)C2)O1 (centres undefined) | -117.3%
CN1CCCN(c2nccc(-c3cncnc3C3CCCCC3)n2)CC1 | 59.73%
CC(=O)c1ccc(-c2cc(C(F)(F)F)cc(N(C)C)n2)cc1 | -183.7%
c1ccc(C2(CNCc3cnc(N4CCOCC4)nc3)CC2)cc1 | -24.34%
c1cnc(N2CCCC3(CCN(Cc4ccsc4)C3)C2)nc1 (centres undefined) | 66.41%
CC(=O)N1CC[C@H]2[C@H](C[C@@H](CN3CCCC3)N2c2nccs2)C1.O=C(O)C(F)(F)F.O=C(O)C(F)(F)F | -53.97%

Structure (SMILES) | Percent Effect
CC[C@H]1CN2CC[C@H]1C[C@@H]2CNCc1ccc2c(c1)OCO2 | 60.86%
CCCc1ccc(OCCNCc2ccco2)c(OC)c1.Cl | 50.1%
Cc1ccc(-c2nc(CNS(=O)(=O)N(C)C)[nH]c2-c2ccccn2)cc1 | -8.879%
CC(C)(C(=O)NCC(=O)N1CCCC1)c1ccccc1F | -11.95%
COc1ccc(CN2CCC(C(N)=O)CC2)cc1SC(F)(F)F | 63.84%
CC(Nc1ncnc2c1CCNC2)c1ccc2c(c1)CCCC2 (centres undefined) | 70.15%
COCC1c2nnn(C)c2CCN1C(=O)Cc1ccccn1 (centres undefined) | -28.75%
CCc1ccc(OCC(O)CN2CCN(CC)CC2)cc1 (centres undefined) | -62.39%
CCc1cc(NCCc2cccnc2)n2nc(C)c(C)c2n1 | -66.72%
CCS(=O)(=O)NC1CCCN(c2cc(C)ccc2F)C1=O (centres undefined) | 0.205%
CCN1CCCC(CNC(=O)CCc2ccc(OC)c(F)c2)C1 (centres undefined) | -76.38%
Nc1cc(-c2ccc(C(=O)O)cc2O)c2cc[nH]c2n1 | -36.07%
Cc1nc(CN2CC[C@@H](OCC3CC3)[C@@H]2Cc2cccnc2)cs1.O=C(O)C(F)(F)F.O=C(O)C(F)(F)F | 6.851%
N#Cc1cc(C#N)c(SCC(=O)Nc2ccc(F)cc2)nc1N | 66.77%
Cc1ccoc1C(=O)NC1CCN(Cc2ccccc2F)CC1 | -117.1%
Cc1ccc(CNC(=O)CN2CCN(CCO)CC2)s1 | -40.21%
CCc1ncc2c(n1)CN(CC(=O)Nc1ccncc1)CC2 | -164.3%
Cc1ccc(CN(C)Cc2ncc(C(C)(C)C)o2)o1 | -58.81%
O=C(NS(=O)(=O)c1ccc(Cl)cc1F)c1cccc2c1OCCO2 | -91.83%
Fc1cnc(N2CCCC3(CN(Cc4ccccc4)CCO3)C2)nc1.O=C(O)C(F)(F)F (centres undefined) | -95.68%
O=C(O)c1cc(/C=C/c2ccccc2)ncn1 | -169%
O=C(CCc1ccco1)NS(=O)(=O)N1CCOc2ccccc21 | -129.3%
COc1cc(Cl)c(CN2CCC(C(N)=O)C2)cc1Cl (centres undefined) | 3.59%
CCS(=O)(=O)CC(=O)NCC1(c2c(F)cccc2F)CCCC1 | -98.46%

Structure (SMILES) | Percent Effect
Cc1ccc(CNCc2c(C(C)C)nn(C)c2N2CCOCC2)s1 | 43.54%
CN(C)c1ccc(C(CNS(=O)(=O)c2cccs2)N2CCCC2)cc1 (centres undefined) | 52.34%
NC(=O)C1CN(c2ccc3cc(Br)ccc3n2)CCO1 (centres undefined) | -657.4%
CC(C)C(C(=O)N1CCCN(c2cccnn2)CC1)n1cncn1 (centres undefined) | -14.43%
OC(CNC1CCSCC1)c1cccc(OCc2ccccc2)c1 (centres undefined) | 73.71%
CCC(O)CN1CCN(C(=O)Cc2cc(Cl)ccc2OC)CC1 (centres undefined) | -20.59%
Cc1ccc(C)c(S(=O)(=O)NCCOc2ccc3nnc(C)n3n2)c1 | -6.832%
CC(=O)N1CCCN(Cc2ccon2)c2ccccc21 | -25.97%
C=C(C)CN(CC)C(=O)c1cc(F)ccc1N1CCN(C)CC1 | -6.643%
COc1c(CNC2CCOc3ccccc32)c(C(C)C)nn1C (centres undefined) | -23.6%
Cc1nc(N2CCCC(N3CCCC3)C2)c2cnn(C)c2n1 (centres undefined) | -29.13%
O=C(C1CCOCC1)N1CCC2(CC1)CN(c1ccsc1)C(=O)CO2 | -132.3%
O=C(c1cc(Br)ccc1Cl)N1CCN(Cc2ccco2)CC1 | -2.5%
Cl.O=C1CC2(CCNCC2)C(=O)N1Cc1ccc(F)cc1 | -53.59%
Cc1ccc(CNC(=O)CN(C)CC2CCN(CCO)CC2)s1 | -11.16%
Cn1ccnc1CN1CCCC2(CCN(CC3CCCO3)CC2)C1.O=C(O)C(F)(F)F.O=C(O)C(F)(F)F (centres undefined) | 15.47%
CCCc1nnc(N2CCC3(CC2)CN(C)C(=O)O3)o1 | -93.43%
CCC(CNC(=O)COC)Oc1cccc(F)c1 (centres undefined) | -58.01%
CN(C)C(=O)CN1CCCC1c1cccc(Cc2ccccc2F)n1 (centres undefined) | 67.28%
CS(=O)(=O)CCCNC(=O)NC1CC(c2cccc(Cl)c2)C1 (centres undefined) | -17.33%
Cc1noc([C@@H]2CCO[C@@H]3CCN(Cc4nccs4)C[C@@H]32)n1 | -49.2%
COCCCN1CC2(CCCN(c3ncc(Cl)cc3F)C2)CCC1=O (centres undefined) | -81.54%
CC(=O)N1CCOC2(CCCN(C(=O)c3ccc(Cl)cc3)C2)C1 (centres undefined) | -118.1%
COc1c(CNC2CCN(c3ncccn3)CC2)c(C)nn1C | -45.93%

Structure (SMILES) | Percent Effect
CN(C(=O)CSc1ccccn1)C1CCCN(CCc2ccccc2)C1 (centres undefined) | -11.51%
CCn1cc(-c2cc(C(F)(F)F)nc(NC3CCCC3)n2)c(C)n1 | -77.03%
O=C(NCC1CC1)C1CCC2(CCN(C(=O)c3ccccn3)CC2)O1.O=C(O)C(F)(F)F (centres undefined) | -137.4%
c1cc(-c2cn[nH]c2)ccc1CN1CCCCC1 | -42.56%
CN(Cc1ccco1)[C@@H]1CN(Cc2ccncc2)C[C@@H]2CCCO[C@@H]21.O=C(O)C(F)(F)F.O=C(O)C(F)(F)F.O=C(O)C(F)(F)F | 7.341%
COC(=O)C(O)C1CCN(CCc2ccncc2)CC1 (centres undefined) | -64.35%
CC(C)(CN1CCC2(CCOCC2)CC1)N1CCOCC1 | -173.8%
O=C(O)C(F)(F)F.O=C(O)C(F)(F)F.O=C1COC2(CCN(Cc3cccnc3)CC2)CN1c1ccccc1 | -17.97%
Cc1ccc(F)cc1CC(=O)N1CC[C@@]2(O)CCNC[C@H]2C1 | -30.21%
Cc1ccccc1CC(=O)N1C[C@@H]2COC[C@]2(CN(C)C)C1.O=C(O)C(F)(F)F | -70.43%
CCOC(C)c1nccn1CCC(=O)Nc1cc(C)on1 (centres undefined) | -31.31%
CS(=O)(=O)N1CCCC(Cc2cncc(Br)c2)CC1 (centres undefined) | -9.475%
CCN(CC)C(=O)C1CCCN(CC(=O)Nc2c(C)nn(CC)c2C)C1 (centres undefined) | -43.93%
COCCn1ccc2c(C(=O)Nc3nc4c(s3)CCC4)cccc21 | -233.3%
COCCCNc1nc(CNC(C)=O)cc(-c2ccco2)n1 | -87.48%
COc1ccc(-c2nnc(CNCCn3cc(C)cn3)o2)cc1 | -61.63%
CS(=O)(=O)c1ccc(CN2CCCCC2c2cccc(F)c2)cc1 (centres undefined) | -43.63%
Cc1csc(CNC(=O)NCC2(c3ccc4c(c3)OCO4)CC2)n1 | -58.48%
CN1CCN(C[C@@H]2CN(C(=O)NCC3CCCCC3)C[C@@H]2CO)CC1 | -32.18%
Cc1ccc(C(C(=O)O)N(C)CCN2CCOCC2)c(F)c1 (centres undefined) | -35.14%
Cc1cccc(C(C)C)c1NC(=O)NCCN(C(C)C)C(C)C | 37.4%
CCN1CCCCC1C(=O)N1CCC(OCCOC)CC1 (centres undefined) | -112.4%
